Results taken from PubChem BioAssay AID2590 (National Center for Advancing Translational Sciences (NCATS), 2010).
Inconclusive results are not listed. Values without a mark were called inactive. Calls of active or inactive are those of the source. The call rests on the fitted dose curve; in most records, active means well fitted curve in the direction sought with a large enough effect; inconclusive means small, poorly fitted or top-dose-only effect, or another doubt; inactive means no such curve, though single readings can be large or run the other way.

Target: Lysosomal acid glucosylceramidase (Homo sapiens) (UniProt P04062)
Sequence (P04062 whole entry N409S): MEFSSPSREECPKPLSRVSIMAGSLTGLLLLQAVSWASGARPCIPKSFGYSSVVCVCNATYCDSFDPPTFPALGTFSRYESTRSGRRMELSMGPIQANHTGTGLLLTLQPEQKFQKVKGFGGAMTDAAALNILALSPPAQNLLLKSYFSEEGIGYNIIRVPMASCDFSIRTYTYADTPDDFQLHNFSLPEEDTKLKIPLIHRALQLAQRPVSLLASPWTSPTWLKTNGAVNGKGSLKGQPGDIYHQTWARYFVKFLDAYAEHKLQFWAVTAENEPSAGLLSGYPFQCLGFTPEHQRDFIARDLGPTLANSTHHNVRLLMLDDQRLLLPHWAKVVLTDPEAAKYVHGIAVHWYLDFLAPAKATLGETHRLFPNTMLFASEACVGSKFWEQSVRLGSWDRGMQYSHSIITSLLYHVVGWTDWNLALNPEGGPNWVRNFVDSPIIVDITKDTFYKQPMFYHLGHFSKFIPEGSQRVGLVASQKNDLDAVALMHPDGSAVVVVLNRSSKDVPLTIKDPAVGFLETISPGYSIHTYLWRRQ
Assay: qHTS Assay for Inhibitors and Activators of N370S glucocerebrosidase as a Potential Chaperone Treatment of Gaucher Disease: Primary Screen Confirmation;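 on Potency: enzyme source is Gaucher patient spleen homogenate not purified recombinant protein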;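 on activity change, negative = inhibition: 0% = enzyme with DMSO and -100% = no enzyme basal signal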
Settings: N370S glucocerebrosidase enzyme activity, fluorogenic substrate; series mostly up to 54 µM; activity change, negative = inhibition: at the top concentration
Method in brief: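 Patient-spleen homogenate carrying N370S GC (27 ug) in pH 5.0 citrate buffer with 0.01% Tween-20, 1 mM 4-methylumbelliferyl-beta-glucoside, 40 min at 37C; fluorescence 365/440 nm after NaOH/glycine stop; AC50 from Hill fits.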
Potency means the concentration at half of the fitted maximal effect.

Question: For Cc1cc(C)n2ncc(C(=O)Nc3cccc(O)c3)c2n1, which “activity change, negative = inhibition” value is on record?
Answer: The value was -2.41%.

Question: With CCCCN(CCCN)c1ccc(Br)cn1 as the compound, how does the “activity change, negative = inhibition” value read?
Answer: The value was -10.7%.

Question: Which “activity change, negative = inhibition” value does the source give for Cc1ccc(S(=O)(=O)N2CCC(c3nc(-c4cccs4)nc4ccccc34)CC2)cc1 here?
Answer: Its value is -20.3%.

Question: How did the “activity change, negative = inhibition” value turn out when CCCCN(Cc1ccc(Cl)c(Cl)c1)c1ccc(Br)cn1 was run?
Answer: The value was -6.38%.

Question: How did the Potency turn out when S=C(NCCCc1cnc[nH]1)NCCCN(Cc1ccc(Cl)cc1)c1ccc(-c2ccccc2)cn1 was run?
Answer: The Potency was 1.27 µM (active).

Question: Which “activity change, negative = inhibition” value does the source give for CCCCNC(=O)c1cc2c(=O)n3cccc(C)c3nc2s1 here?
Answer: The value was 23.8%.

Question: For O=S(=O)(c1ccc2c(c1)OCCO2)N1CCN(c2nc(-c3ccccc3)nc3ccccc23)CC1, which Potency is on record?
Answer: The Potency was 3.2 µM (active).

Question: Which Potency does the source give for Cc1ccccc1-c1nccc(NCc2cccs2)n1 here?
Answer: Its Potency is 15.8 µM (active).

Question: O=S(=O)(c1cc(Cl)cc(Cl)c1)N1CCN(c2nc(-c3cccs3)nc3ccccc23)CC1 was tested. Which Potency did it give?
Answer: The Potency was 2.53 µM (active).

Question: Which “activity change, negative = inhibition” value does the source give for CC(=O)NCCCN(Cc1ccc(Cl)c(Cl)c1)c1ccc(Br)cn1 here?
Answer: The value was 0.436%.

Question: Which Potency does the source give for Cc1ccc(S(=O)(=O)N2CCN(c3nc(-c4cccnc4)nc4ccccc34)CC2)cc1 here?
Answer: The Potency was 16.3 µM (active).

Question: With O=S(=O)(c1cccs1)N1CCN(c2nc(-c3cccs3)nc3ccccc23)CC1 as the compound, how does the Potency read?
Answer: The Potency was 0.819 µM (active).

Question: With Cc1cccc(NC(=O)Nc2cccc(C)n2)n1 as the compound, how does the “activity change, negative = inhibition” value read?
Answer: The value was 25.9%.

Question: For O=C(Nc1cnn(Cc2ccc(F)cc2)c1)c1cnn2c(C(F)F)cc(-c3ccccc3)nc12, which “activity change, negative = inhibition” value is on record?
Answer: Its value is 42.8%.

Question: For CCN(CC)c1ccc(Br)cn1, which Potency is on record?
Answer: The Potency was 9.18 µM (active).

Question: Cc1ccc(S(=O)(=O)N2CCN(c3nc(-c4cccs4)cc4ccccc34)CC2)cc1 was tested. Which Potency did it give?
Answer: Its Potency is 3.26 µM (active).

Question: Which Potency does the source give for CN1CCOc2cc(S(=O)(=O)N3CCN(c4nc(-c5cccs5)nc5ccccc45)CC3)ccc21 here?
Answer: Its Potency is 0.58 µM (active).
